Experiment [1] in a line: GFP-Q80 aggregate reduction, neuronal-like cells, cell-based, NGF-treated PC12, GFPQ80 (AID 1614).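 Further: lower means fewer inclusions and 0 means no inclusions at all.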 Particulars: PC12 NGF-treated GFP-polyQ80 inclusion reduction.
Experiment [2] is described as follows: viability loss in pontine glioma line – cell-based, SU-DIPG-XVII, MIPE5.0, CellTiter-Glo, qHTS, dose response (AID 1347060; cut-off not given, nearly all actives have AC50 up to about 26 µM;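 on AC50: cells exposed to compound for 48 hours before viability readout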). Particulars: CellTiter-Glo ATP luminescence.
Experiment [3] is described as follows: viability loss in pontine glioma line – cell-based, SU-DIPG-XIII, MIPE4.0, CellTiter-Glo, qHTS, dose response (AID 1347061; cut-off not given, nearly all actives have AC50 up to about 37 µM;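 further: cells exposed to compound for 48 hours before readout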). The following applies: CellTiter-Glo ATP luminescence. In general terms: ATP-based viability assays read luminescence as a measure of living cells.
A short description of experiment [4]: viability loss in pontine glioma line – cell-based, JHH-DIPG-1, MIPE4.0, CellTiter-Glo, qHTS, dose response (AID 1347062; cut-off not given, nearly all actives have AC50 up to about 27 µM). The following applies: JHH-DIPG-1 viability, CellTiter-Glo ATP luminescence.
The nature of experiment [5]: viability loss in pontine glioma line – cell-based, SU-DIPG-XXV, MIPE5.0, CellTiter-Glo, qHTS, dose response (AID 1347065; cut-off not given, nearly all actives have AC50 up to about 26 µM;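 further: cells exposed to compound for 48 hours before ATP readout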). Particulars: CellTiter-Glo ATP luminescence.
A short description of experiment [6]: growth inhibition of DIPG cells – cell-based, MIPE4.0 library, CellTiter-Glo luminescence, qHTS (AID 1347066; cut-off not given, nearly all actives have AC50 up to about 30 µM;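 further: cells exposed to compound for 48 hours before readout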). The following applies: SU-DIPG-VI viability, CellTiter-Glo ATP luminescence.
A short description of experiment [7]: JHH-DIPG-1 glioma cell viability, MIPE5.0 library, CellTiter-Glo luminescence, qHTS (AID 1347067; cut-off not given, nearly all actives have AC50 up to about 26 µM;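 further: cells exposed to compound for 48 hours before readout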). The following applies: JHH-DIPG-1 glioma viability, CellTiter-Glo ATP luminescence.
Experiment [8] in a line: growth inhibition of DIPG cells – cell-based, MIPE5.0 library, qHTS (AID 1347068; cut-off not given, nearly all actives have IC50 up to about 30 µM). The following applies: SU-DIPG-XXV viability. On the technique in general: In qHTS, concentration-response curves come from the screen itself.
A short description of experiment [9]: growth inhibition, single agent or in combination, cell-based, chromothripsis tumors, cisplatin or BGB combos (AID 1671449).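 Further: cells exposed for 96 hours; 0% = vehicle DMSO and 100% = killing by high DMSO.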 Particulars: LFS_MB_P medulloblastoma cells.
The nature of experiment [10]: growth inhibition, single agent and combos, cell-based, chromothripsis tumors, cisplatin or BGB combos (AID 1671450).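 Further: cells exposed to compound for four days; 0% = vehicle DMSO and 100% = cell killing by high DMSO.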 The following applies: HDN33 neuroblastoma cells, stronger effect = higher value.
Experiment [11] in a line: growth inhibition, single agents and combos, LFS_MB_1R, cell-based, cisplatin or BGB combos, synergistic combos for chromothripsis tumors (AID 1671452).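 Further: cells exposed for 96 hours before readout.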 The following applies: LFS_MB_1R medulloblastoma cells, stronger effect = higher value.
The nature of experiment [12]: growth inhibition, single agents and combos, HTB85, cell-based, BGB or cisplatin IC20 combos, synergistic combos for chromothripsis tumors (AID 1671453).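 Further: cells exposed for 96 hours before readout; 0% = vehicle DMSO and 100% = high DMSO killing control.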 Particulars: HTB85 osteosarcoma cells, drug combinations, stronger effect = higher value.
A short description of experiment [13]: growth inhibition, MDA-MB-436, cell-based, BGB or cisplatin combos, synergistic combos for chromothripsis tumors (AID 1671458; call rule not given here;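 further: cells exposed for 96 hours; 0% = vehicle DMSO and 100% = killing by high DMSO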). Particulars: MDA-MB-436 breast carcinoma growth inhibition, drug combinations, stronger effect = higher value.
Experiment [14] in a line: BT084 cell growth, single and combined drugs, ICGC_MB145, cisplatin and BGB IC40 combos (AID 1671461).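 Further: cells exposed to drugs for 96 hours; 0% = vehicle DMSO and 100% = high DMSO full killing control.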 The following applies: BT084 medulloblastoma cells, drug combinations, stronger effect = higher value.
Experiment [15] is described as follows: RCMB18 cell growth, single agent and combined, cisplatin and BGB IC40 combos (AID 1671462).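 Further: cells exposed to compound for four days.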 The following applies: RCMB18 medulloblastoma cells, stronger effect = higher value.
Experiment [16] in a line: CRL1545 cell growth, single agent and combined, cisplatin and BGB IC20 combos (AID 1671464).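 Further: cells exposed to compound for 96 hours before readout; 0% = vehicle DMSO and 100% = high DMSO killing control.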 The following applies: CRL1545 osteosarcoma cells, stronger effect = higher value.
Experiment [17] has as its system Hepatitis C virus NS3 helicase. Nature of the experiment: blockers of NS3h binding to ssDNA – biochemical, fluorescence polarization, LOPAC1280 library, primary screen (AID 687035; in the data active means inhibition above about 37%). The following applies: Purified HCV NS3 helicase, Cy5-dT15 ssDNA binding fluorescence polarization; stronger effect = higher value; concentration not given here.
The nature of experiment [18]: compounds altering Cy5-DNA-NS3h complex signal – biochemical, LOPAC1280, artefact control for HCV NS3 helicase inhibitor project (AID 687037; call rule not given here). Particulars: Cy5-DNA-NS3h complex fluorescence interference counterscreen. (Counterscreens check selectivity or assay interference.)
Experiment [19] can be described thus: blockers of cellular phospholipid synthesis – cell-based, LOPAC library, screen 4, primary screen (AID 1347384; call rule not given here). The following applies: animal cells, phospholipid biosynthesis inhibition screen; at 10 µM.
Experiment [20] in a line: compounds altering circadian rhythm period length – cell-based, LOPAC library, luminescence reporter (AID 2774; call rule not given here;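 further: values are relative to mean of DMSO wells on each plate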). The following applies: circadian reporter cells, at 7 µM, actives lie on both sides.
[21] abbreviates: at 0.5 µM, stronger effect = higher value.
Setting [22] is: measured here: combination with BGB IC20, at 0.005 µM.
Where [23] appears, read: measured here: combination with BGB IC40, at 0.005 µM.
Setting [24] is: measured here: combination with BGB IC40, at 0.05 µM.
[25] abbreviates: measured here: combination with cisplatin, at 0.5 µM, stronger effect = higher value.
The mark [26] stands for this setting: measured here: combination with cisplatin, at 5 µM, stronger effect = higher value.
The mark [27] stands for this setting: measured here: with BGB IC20 combination, at 0.5 µM.
[28] abbreviates: measured here: with cisplatin IC20 combination, at 0.5 µM.
The mark [29] stands for this setting: measured here: combination with cisplatin, at 0.5 µM.
The mark [30] stands for this setting: measured here: combination with cisplatin, at 5 µM.
Where [31] appears, read: measured here: with BGB IC20, at 0.5 µM.

Values joined by “and” are separate entries in the source; they are usually repeats but may differ in a detail not shown here. Equal entries are not always repeated. Inconclusive results are not listed. Active and inactive are the calls of the source. Unless noted, no stated cut-off is given here; in the data, active means inhibition above about 80%; inactive means the rest.

As a reminder, the inhibition is the change of the read-out against control, counted positive when it falls. With `CS(=O)(=O)OCCCCOS(C)(=O)=O`, the inclusion score in [1] worked out at 2. The call in [2], in experiment [3], in experiment [4], in experiment [5], in [6] and in [7] was inactive. Moreover, the call in [8] was inactive. For the same molecule, the inhibition in experiment [9] (setting [21]) is -1.82% (inactive) and -6.92% (inactive); in experiment [9] (setting [22]), -22.1% and -20.3%; in [9] (setting [23]), -24.6% and 29.3%; in experiment [9] (setting [24]), -40.6% and 3.42%; in experiment [9] (setting [25]) it was 1.85% and -16.8%; in experiment [9] (setting [26]), -55.6% and 0.647%. For the same molecule, the inhibition in experiment [10] (BGB combo, at 5 µM) was -31.6% and -3.19%; in [10] (at 0.5 µM), -10.4% (inactive) and -1.57% (inactive); in experiment [10] (cisplatin combo, at 5 µM), -3.41% and -6.58%; in experiment [10] (setting [27]), -9.64% and 2.06%; in [10] (setting [28]), -8.9% and -4.87%; in experiment [10] (single agent, at 5 µM) it was 0.973% and 14.4%. For the same molecule, the inhibition is -13.7% (inactive) and -24.5% (inactive) in experiment [11] (at 0.5 µM); -7.13% and -11.8% in experiment [11] (setting [24]); -41.7% and -21.3% in experiment [11] (setting [29]); -51.5% and 4.47% in experiment [11] (setting [30]); -4.73% (inactive) and 3.45% (inactive) in [12] (at 0.5 µM); -9.57% and -1.65% in experiment [12] (setting [31]). The inhibition in experiment [12] (measured here: with BGB IC20, at 5 µM) was -6.08% and 4.44%; in experiment [12] (measured here: with cisplatin IC20, at 0.5 µM), -0.002% and 1.89%; in experiment [12] (measured here: with cisplatin IC20, at 5 µM) it was -32.8% and 17%; in experiment [12] (single agent, at 5 µM), -0.247% and 3.08%; in experiment [13] (at 0.5 µM), -11.8% (inactive) and -10.9% (inactive); in experiment [13] (measured here: BGB combination, at 0.5 µM) it was -20.7% and -8.16%. The inhibition in experiment [13] (measured here: BGB combination, at 5 µM) was 10.5% and 6.58%; in [13] (measured here: cisplatin combination, at 0.5 µM), -15.8% and -27%; in experiment [13] (measured here: cisplatin combination, at 5 µM), -17.4% and 2.99%; in experiment [14] (at 0.5 µM), 3.5% (inactive) and 8.55% (inactive); in [14] (cisplatin combination, at 0.5 µM), -11.9% and 10.4%; in experiment [14] (cisplatin combination, at 5 µM), 13.1% and -35.4%. Besides, the inhibition in experiment [14] (measured here: BGB IC40 combination 0.05 uM, at 0.05 µM) was -26.6% and 22.9%; in experiment [14] (single agent, at 5 µM) it was 10.9% and -3.7%; in experiment [15] (at 0.5 µM) it was -11.1% (inactive) and -2.44% (inactive); in experiment [15] (cisplatin combo, at 5 µM) it was -65.6% and 7.8%; in experiment [15] (measured here: BGB IC40 combination, at 0.05 µM), -1.43% and 7.53%; in [15] (setting [29]), -15.9% and -14.5%. Further, the inhibition was -7.92% and -9.74% in [15] (single agent, at 5 µM); -1.43% (inactive) and -28.8% (inactive) in experiment [16] (at 0.5 µM); -7.16% and 14.9% in experiment [16] (setting [27]); -0.178% and -50.7% in experiment [16] (setting [28]); -16.2% and -23.2% in [16] (single agent, at 0.05 µM); -7.55% and 21.7% in experiment [16] (single agent, at 5 µM).
On to `COc1ccccc1OCCNCC(O)COc1cccc2[nH]c3ccccc3c12` (stereo not drawn), for which the inhibition in experiment [17] is -2% (inactive). The fluorescence ratio (interference) in experiment [18] is 1 (inactive). Moreover, the call in experiment [4] and in experiment [19] was inactive.
Consider `N[C@@H](Cc1cc(I)c(Oc2cc(I)c(O)c(I)c2)c(I)c1)C(=O)O`, for which the molecule was called inactive in experiment [2], in experiment [3], in experiment [4], in experiment [5], in [7] and in experiment [8].
On to `OC(Cn1cncn1)(Cn1cncn1)c1ccc(F)cc1F`, for which the inclusion score in [1] was 2. Besides, the call in [2], in experiment [3], in experiment [4], in experiment [5], in [6] and in [7] was inactive. Moreover, the molecule was called inactive in experiment [8].
In turn, `CCN(Cc1ccncc1)C(=O)C(CO)c1ccccc1` (stereo not drawn) registered an inclusion score in experiment [1] of 1. Also, in experiment [20], the period change was 0.035 h (inactive). Further, the inhibition in [17] was -6% (inactive). The fluorescence ratio (interference) in [18] was 0.9 (inactive). Further, in experiment [19], the call was inactive.
A word on the AC50: it is the concentration giving half of the maximal activity seen. Turning to `Oc1c(Cl)cc(Cl)c2cccnc12`, the concentration at half-maximal activity (AC50) in experiment [2] is 16.6 µM (active); in experiment [3], 18.7 µM (active); in [5], 26.3 µM (active); in experiment [6] it was 18.7 µM (active); in [7] it was 2.95 µM (active).
In [1], `CC1COc2c(N3CCN(C)CC3)c(F)cc3c(=O)c(C(=O)O)cn1c23` (stereo not drawn) yielded an inclusion score of 2. Moreover, the period change in [20] is 0.06 h (inactive). Further, the inhibition in experiment [17] is -6% (inactive); in [9] (setting [21]), -15.2% (inactive) and -4.35% (inactive) and -7.1% (inactive); in experiment [9] (setting [22]), -17.1% and -18.6% and 40.6%; in [9] (setting [23]), -34.5% and 8.51% and 11.7%; in experiment [9] (setting [24]), -33.9% and 2.31% and 36%; in [9] (setting [25]), -16.9% and 6.16% and -20.4%. For the same molecule, the inhibition in experiment [9] (setting [26]) was -20.4% and -8.17% and -11.9%; in [10] (BGB combo, at 5 µM), -21.1% and 5.47% and 15%; in experiment [10] (at 0.5 µM) it was -45.4% (inactive) and 10.2% (inactive) and 8.6% (inactive); in [10] (cisplatin combo, at 5 µM), -32.1% and -5.63% and 10.7%; in experiment [10] (setting [27]), -54.6% and 19.4% and 13%; in experiment [10] (setting [28]), -40.5% and 0.068% and 0.136%. In addition, the inhibition in experiment [10] (single agent, at 5 µM) was -44.6% and 1.17% and 11.7%; in experiment [11] (at 0.5 µM), -39.4% (inactive) and -8.3% (inactive) and 2.79% (inactive); in experiment [11] (setting [24]), -24.5% and -34% and -2.54%; in experiment [11] (setting [29]), -78.8% and -30% and 23.8%; in experiment [11] (setting [30]), -87.1% and 21.5% and -3.71%; in [12] (at 0.5 µM), -45.9% (inactive) and 3.58% (inactive) and -0.61% (inactive). Besides, the inhibition in [12] (setting [31]) was -68.8% and -8.08% and -9.45%. Further, the fluorescence ratio (interference) in experiment [18] is 0.9 (inactive). Further, the outcome in experiment [2], in experiment [3], in experiment [4], in experiment [5], in experiment [6] and in experiment [7] was inactive. Further, the call in experiment [8] and in [19] was inactive.

For the origin of these results see PubChem BioAssay.
